# Compound activity (PubChem)
# Sa growth 42C = inhibitors of Staphylococcus aureus growth at 42 °C; S. aureus RN4220 growth, OD600, 20 h; hits give low values; relative growth, % (concentration not given with the values); 170,000 compounds, 0.53% hits;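 active = relative growth at most 50% at the other temperature and 20+ points below 30 °C, or under 10% at both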
# Sa helicase inh = S. aureus DNA helicase inhibition. purified S. aureus helicase, fluorescence unwinding assay. inhibition, % (no concentration beside the values). 120,000 compounds, 0.05% hits; in the data active = inhibition above about 25%, passing the limit was not always enough
# Hits are given with their value; - = inactive; . = no result shown. The entries come from a sample that favours hits as a whole.
SMILES,Sa growth 42C,Sa helicase inh
CN1C(=O)CSC1=Nc1cccc(C(=O)O)c1,-,-
Cc1oc2c(c1C(=O)NCc1ccccn1)C(=O)c1ccccc1C2=O,0.6,-
CC(=O)NC[C@H]1CN(c2ccc(N3CCOCC3)c(F)c2)C(=O)O1,-0.8,.
Cc1ccc(OC(=O)CCC(=O)N2CCN(C(=O)CCC(=O)Oc3ccc(C)cc3)CC2)cc1,-,-
CC1Cc2ccccc2N1C(=O)C1CCN(S(=O)(=O)c2ccc(-n3cnnn3)cc2)CC1 (stereo not given),-,-
Cc1cc(C)cc(C(=O)NCC(c2ccc(N(C)C)cc2)N2CCCC2)c1 (stereo not given),-,.
COC(=O)Cn1c(=O)c(C)nc2ccccc21,-,-
CCOC(=O)c1c(C)[n+]([O-])c2ccc3c(non3O)c12,-,-
C=CCn1c(C)cc(C(C)(C)c2cc(C)n(CC=C)c2C)c1C,-,-
Cc1nc(-c2c[nH]c(C(=O)O)c2)cs1,-,49.0
CCOC(=O)c1cn(CC)c2cc(N3CCCC3)c(F)cc2c1=O,-,-
CN=Cc1cc(-c2ccccc2)n(C)c1S,-,-
N=C1/C(=C2\Nc3ccccc3S2)CC(=O)N1CCc1ccccc1,1.4,-
CCC(=O)Nc1nnc(-c2ccco2)o1,-,-
N=C1/C(=C2\Nc3ccccc3S2)CC(=O)N1Cc1ccco1,-,-
CN(C)c1ccc(N=Cc2cccn2C)cc1,9.7,-
Cc1[nH]nc(-c2ccc(O)cc2O)c1Oc1ccc(C(C)C)cc1,29,-
NC(=O)/C=C/C(=O)Nc1ccccc1Cl,-,.
CCOc1ccc(NC(=O)CC2C(=O)N(c3ccccc3)C(=O)N2CCc2sccc2C)cc1 (stereo not given),-,.
CC(=O)Oc1ccc(C)cc1-n1nc2ccccc2n1,46,-
CC(C)(C)c1ccc(C(=O)Nc2ccc(S(N)(=O)=O)cc2)cc1,2.7,-
CCOc1ccc(-c2nc(C#N)c(NCCOC)o2)cc1,-,-
COC(=O)C(N)Cc1c[nH]c2ccccc12 (stereo not given),-,-
Cc1ccc(/C(O)=C2\C(=O)C(=O)N(Cc3cccnc3)C2c2ccccn2)cc1 (stereo not given),-,-
CCn1c(Cc2ccccc2)nnc1SC(C#N)Cc1ccc(C)cc1 (stereo not given),-,-
SMILES,Sa growth 42C,Sa helicase inh
O=C(CC1N=C2c3ccccc3N=C(SCc3ccccc3F)N2C1=O)NCc1ccc2c(c1)OCO2 (stereo not given),-,.
Cc1cc(C)c2cccnc2c1O,3.0,-
CC(C)(CNC(=O)Nc1ccc(Cl)c(Cl)c1)N1CCOCC1,-0.6,-
O=C(NCCc1ccccc1)c1sc(=S)n2c1[nH]c(=O)c1ccccc12,-,-
Cc1oc2c(c1C(=O)N1CCc3ccccc3C1)C(=O)c1ccccc1C2=O,6.5,-
CCOc1ccc(/C=N/n2c(C)nc3ccccc3c2=O)cc1,-,-
CC1CC(C)(C)CC2(C1)NC(=O)N(c1ccccc1)N2 (stereo not given),-,-
Cc1cccc(NC(=O)Cn2cnc3c(oc4ccccc43)c2=O)c1,-,-
O=C1CN(/N=C/c2ccc([N+](=O)[O-])o2)C(=O)N1,-,.
Clc1cccc(NCc2cccc3c2CN(CC2CCCO2)C3)c1 (stereo not given),-,-
O=C1C(=Cc2cccnc2)C(=O)c2ccccc21,-,-
Cc1nn(CO)c(C)c1Sc1ccc(Br)cc1,18.1,-
CCCCN1C(C(=O)c2ccccc2)=C(OC(C)=O)c2ccccc2S1(=O)=O,-0.5,.
COCc1nnc(NS(=O)(=O)c2ccc(OC)cc2)s1,-,-
CC(=O)N/C(=C\c1ccccc1)C(=O)OCc1nc(N)nc(Nc2ccccc2C)n1,-,-
CCS(=O)(=O)c1oc(-c2ccc(F)cc2)nc1S(=O)(=O)c1ccccc1,2.2,.
O=C1C=CC(=O)N1CCc1ccccc1,-,-
CCN1/C(=C/c2ccc3ccccc3[n+]2CC)Sc2cc(NC(C)=O)ccc21,-,-
CC(C)c1cc2cc(/C=C/C(=O)O)c(O)cc2o1,-0.3,-
O=C(CSc1oc(-c2cccs2)nc1S(=O)(=O)c1ccccc1)c1ccccc1,-,-
CSCc1nnc(NC(=O)c2ccc(S(=O)(=O)N(CC(C)C)CC(C)C)cc2)o1,-0.4,-
Cc1oc2c(c1C(=O)NCCc1ccccc1)C(=O)c1ccccc1C2=O,-,-
CCn1c(O)c(N=NC(=O)Nc2ccc(Cl)c(Cl)c2)c2ccccc21,-0.8,-
Cc1sc2nc[nH]c(=O)c2c1-c1ccccc1,.,-
O=C(Nc1nnc(-c2ccc3c(c2)CCCC3)o1)C1CCCCC1,.,-
O=C1CSCC(=O)N1c1ccc(Cl)cc1,-,-
O=S1(=O)C=C(Sc2nnnn2-c2ccccc2)c2ccccc21,-1.7,-
